Compound activity deposited in PubChem by Broad Institute.
PrP 5UTR inh = inhibition of PrP 5' UTR reporter expression | cell-based PrP 5' UTR mRNA reporter, plate reader | inhibition, % (no concentration beside the values) | actives 0.35% (n = 340,000); in the data active = inhibition above about 52%; also: 0 = median of the neutral control wells
TcdB GH inh = TcdB glycohydrolase inhibitors, primary screen, biochemical, single point, plate reader | actives 0.24% (n = 350,000) | inhibition, % at 9.99 µM | TcdB glycohydrolase enzymatic assay | Toxin B (Clostridioides difficile), P18177; in the data active = inhibition above about 10%
Mtb BioA inh = M. tuberculosis BioA enzyme inhibitors, primary screen, biochemical, plate reader, single point, HTS; 7,8-diaminopelargonic acid synthase BioA (Mycobacterium tuberculosis); purified M. tuberculosis BioA enzyme; inhibition, % at 9.99 µM; actives 0.096% (n = 360,000); in the data active = inhibition above about 40%
Y pestis TopoI = Yersinia pestis topoisomerase I inhibitors, primary screen, biochemical, cleavage product accumulation, plate reader, single point; actives 0.064% (n = 360,000); activity, % at 10 µM; Y. pestis Topo-I cleavage product accumulation; in the data active = activity above about 50%, passing the limit was not always enough
PrP UTR cherry = prion 5' UTR mRNA inhibition, cherry-pick retest. shares compounds with PrP 5UTR inh. cell-based prion protein 5' UTR reporter, plate reader. inhibition, % at 2.5 µM. actives 48% (n = 1,100). AID 504592, 2011; in the data active = inhibition above about 54%
* hit, by the source's call; ? = inconclusive; nt = no result given. An excerpt weighted towards active compounds, which were near 0.57% of everything screened.

SMILES	PrP 5UTR inh	TcdB GH inh	Mtb BioA inh	Y pestis TopoI	PrP UTR cherry
CCOc1ccc(/C=C2\SC(=S)N(CCC(=O)O)C2=O)cc1	68*	1	nt	17	71*
N#CC1=C(N)Oc2c(ccc3ccccc23)C1c1ccsc1 (stereo unspecified)	77*	nt	1	6	88*
O=C(Nc1ccccc1)N[C@@H]1CC[C@@H](CCNC(=O)c2ccccc2F)O[C@H]1CO	nt	-1	1	nt	nt
Cn1cnc2nc[nH]c2c1=O	55*	-1	-1	-5	-7
C[C@@H]1CN([C@H](C)CO)C(=O)c2cccc(NC(=O)c3ccncc3)c2O[C@H]1CN(C)S(=O)(=O)c1cn(C)cn1	nt	-1	-2	nt	nt
COc1ccc(S(=O)(=O)N(C)C[C@H]2Oc3c(NC(=O)Nc4ccc(C(F)(F)F)cc4)cccc3C(=O)N([C@H](C)CO)C[C@H]2C)cc1	nt	0	-1	nt	nt
C=CCCC1(CC(C)C)C(=O)NC(=S)NC1=O	91*	2	nt	0	-3
CCOc1ccc(C(=O)NC(=S)Nc2cccc(S(=O)(=O)NC3=NCCC3)c2)cc1	54*	1	nt	38	?
CCc1ccc(NC(=O)c2cnn3ccccc23)cc1	51*	-1	0	-2	?
O=C(NC1CCCCC1)c1cc(C(=O)c2ccccc2Br)c[nH]1	71*	1	1	-3	-13
CC(=O)c1c(C)[nH]c(C(=O)Nc2nc(C)cs2)c1C	65*	2	-3	0	44
CN(C)c1ccc2c(c1)C(=NO)c1ccccc1-2	68*	nt	nt	-20	-73
CO[C@@H]1CN(C)C(=O)c2cc(NC(C)=O)ccc2OC[C@H](C)N(Cc2cccc(F)c2)C[C@H]1C	nt	0	-2	nt	nt
C[C@@H]1CN([C@@H](C)CO)C(=O)c2c(c3ccccc3n2C)-c2ccccc2CO[C@@H]1CN(C)Cc1ccccc1C(F)(F)F	nt	-5	nt	nt	nt
CC12CCC(O)CC1CCC1C2CCC2(C)C(C3=CC(=O)OC3)C(O)CC12O (stereo unspecified)	0	2	nt	-1	nt
COc1ccccc1NC(=S)N(Cc1ccccc1)Cc1cccs1	67*	1	1	0	-24
CC(=O)N/C(=C\c1ccccc1)C(=O)OCc1ccccc1	72*	1	-2	-2	-22
Cc1ccccc1-c1cnc2c(c1)C(=O)N([C@H](C)CO)C[C@H](C)[C@H](CN(C)C(=O)CN(C)C)O2	nt	-8	-1	nt	nt
COc1cc(/C=N/Nc2nc3ccccc3[nH]2)cc(OC)c1O	-16	nt	nt	-20	nt
C[C@@H]1CCCCO[C@@H](CN(C)Cc2ccc3c(c2)OCO3)[C@@H](C)CN([C@@H](C)CO)C(=O)c2cc(NS(C)(=O)=O)ccc2O1	nt	0	3	nt	nt
Cc1cc(C2=NNC(=NC3CCCCC3)SC2)c(C)n1-c1c(C)n(C)n(-c2ccccc2)c1=O	-29	2	-1	-4	nt
CC(C)(C)C(=O)Nc1cc2nn(-c3ccccc3)nc2cc1Cl	86*	nt	-4	-4	73*
CCOC(=O)Nc1ccc(Oc2ccccc2)cc1	-41	nt	4	-10	nt
COCC(=O)Nc1ccc2c(c1)OC[C@H](C)N(CC1CCCCC1)C[C@H](C)[C@@H](OC)CN(C)C2=O	nt	-1	2	nt	nt
O=C(NCC[C@H]1CC[C@@H](NS(=O)(=O)c2ccc(F)cc2)[C@H](CO)O1)c1ccccc1F	nt	0	nt	nt	nt
SMILES	PrP 5UTR inh	TcdB GH inh	Mtb BioA inh	Y pestis TopoI	PrP UTR cherry
C[C@H]1CN([C@@H](C)CO)C(=O)Cc2cc(NC(=O)Cn3cnnn3)ccc2O[C@@H]1CN(C)CC1CCCCC1	nt	2	4	nt	nt
COC(=O)Cc1[nH]n(-c2nc3ccccc3s2)c(=O)c1C(C)=Nc1ccc(Cl)cc1	91*	1	nt	15	87*
O=C(NN1C(=O)C2C3C=CC(C4CC34)C2C1=O)c1ccc(Br)cc1 (stereo unspecified)	58*	1	nt	3	68*
COc1ccc(-c2nc(-c3ccccn3)no2)cc1	91*	2	nt	4	91*
Cc1ccc(CN2C(=O)S/C(=C\c3ccccc3OCC(=O)O)C2=O)cc1	81*	1	nt	-2	-15
C[C@H]1CCC/C=C/C2C[C@H](O)CC2[C@H](O)/C=C/C(=O)O1 (stereo partly specified)	81*	nt	1	1	90*
Cn1c(=O)c2c([nH]c(=S)n2CCCc2ccccc2)n(C)c1=O	-35	9	-1	6	nt
Cc1cc(NC(=O)CCCN2C(=O)c3cccnc3C2=O)no1	-5	nt	1	5	nt
COc1ccccc1-c1nc(-c2ccccn2)no1	52	1	-1	2	nt
O=C(Cc1ccccc1)N1CC(=O)N2[C@H](C1)[C@@H](c1ccc(Br)cc1)[C@@H]2CO	nt	-1	nt	nt	nt
CC12CC[C@H]3[C@@H](CCC4(O)C[C@H](O)CCC34/C=N/NC(=O)Cc3ccccc3)C1(O)CCC2C1=CC(=O)OC1 (stereo partly specified)	-24	0	-2	24	nt
COc1ccc2c3c(n(C)c2c1)[C@@H](CO)N(C(=O)CN(C)C)CC31CCN(Cc2cccnc2)CC1	nt	-1	nt	nt	nt
CO[C@@H]1CN(C)C(=O)c2ccc(NC(C)=O)cc2OC[C@@H](C)N(C(=O)C2CCCCC2)C[C@H]1C	nt	1	0	nt	nt
C[C@H](CO)N1C[C@H](C)[C@@H](CN(C)S(=O)(=O)c2cn(C)cn2)Oc2ccc(NS(=O)(=O)c3cn(C)cn3)cc2CC1=O	nt	0	-1	nt	nt
CNc1c2cccc(C)c2nc2c(C(=O)NCCN(C)C)cccc12	96*	3	nt	-50	96*
